The nature of test [1]: qHTS assay to identify small molecule antagonists of the vitamin D receptor (VDR) signaling pathway - cell viability counter screen (AID 743225; active = well fitted curve in the direction sought with a large enough effect in the repeat runs; an effect the other way counts as inactive or inconclusive; note: nearly all actives have a fitted effect of over 50% in size; note: potency is the fitted concentration of half-maximal effect). The method, boiled down: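 Read-out: CellTiter-Glo luminescence measured 30 min after reagent addition at room temperature. Cells were VDR-bla HEK 293T exposed 16 h at 37C, 5% CO2, to compound with 3 nM final calcitriol agonist.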
A general note: qHTS replaces the single test concentration by a dilution series.

The nature of test [2]: qHTS assay to identify small molecule agonists of the NFkB signaling pathway - cell viability counter screen (AID 1159515). Note: series mostly up to about 61 µM; nearly all actives have a fitted effect of over 55% in size. The method, boiled down: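 Read by CellTiter-Glo luminescence (30 min, room temperature) in the wells also used for the beta-lactamase FRET read. ME-180 NFkB-bla cells at 2,000 per well were plated overnight, then exposed to compound for 5 hr at 37 C.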

A short description of test [3]: qHTS assay to identify small molecule agonists of the endoplasmic reticulum stress response signaling pathway (AID 1159516; active = well fitted activation curve with a large enough effect in the signal ratio in the repeat runs, not every such curve was filed as active; the % refers to the signal ratio). The method, boiled down: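 Ratiometric FRET readout (405 nm excitation; 460 and 530 nm emission) of a beta-lactamase gene driven by the ER stress response element, after 2 hr substrate loading. HeLa ESRE-bla cells were seeded overnight and treated with compounds for only 5 hr at 37 C.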

Test [4] in a line: qHTS assay to identify small molecule agonists of the endoplasmic reticulum stress response signaling pathway - cell viability counter screen (AID 1159517). Note: series mostly up to about 61 µM; nearly all actives have a fitted effect of over 50% in size. The method, boiled down:
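Steps: seed 1,500 ESRE-bla HeLa cells per well; incubate overnight at 37 C, 5% CO2; add compounds in DMSO for 5 hr; run FRET substrate 2 hr RT; add CellTiter-Glo, wait 30 min, read luminescence.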

Test [5] in a line: qHTS assay to identify small molecule antagonists of the retinoid-related orphan receptor gamma (ROR-gamma) signaling pathway - cell viability counter screen (AID 1159520; active = well fitted curve in the direction sought with a large enough effect in the repeat runs; an effect the other way counts as inactive or inconclusive; note: nearly all actives have a fitted effect of over 50% in size). The method, boiled down:
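Tet-on ROR gamma CHO cells were given compounds for 2 hr, then doxycycline hyclate at 1 uM final, and incubated 16 hr at 37 C. Viability was measured as ATP content by CellTiter-Glo luminescence.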

Test [6] concerns the target Nuclear receptor ROR-gamma (Homo sapiens) (UniProt P51449). As to the kind of experiment: qHTS assay to identify small molecule antagonists of the retinoid-related orphan receptor gamma (ROR-gamma) signaling pathway (AID 1159521; active = well fitted curve in the direction sought with a large enough effect in the repeat runs; an effect the other way counts as inactive or inconclusive; note: nearly all actives have a fitted effect of over 50% in size; note: potency is the fitted concentration of half-maximal effect). The method, boiled down: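 CHO Tet-on RORγ, RORE-luc reporter. Cpd 2 h pre-incubation, then dox hyclate 1 uM final, 16 h, 37 C/5% CO2. ONE-Glo luminescence; decrease = antagonist.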

The nature of test [7]: qHTS assay to identify small molecule agonists of the AP-1 signaling pathway - cell viability counter screen (AID 1159525). Note: nearly all actives have a fitted effect of over 55% in size. The procedure, abridged: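 Same-well cytotoxicity counter screen of the Tox21 10K library in ME-180 cells. The readout is ATP-dependent luminescence after 5 h compound treatment. Data are normalised to DMSO and tetra n-octyl ammonium bromide controls.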

Test [8] can be described thus: qHTS assay to identify small molecule agonists of the AP-1 signaling pathway (AID 1159526).
Test [9] has as its target Retinoic acid receptor RXR-alpha (Homo sapiens) (UniProt P19793). Kind of test: qHTS assay to identify small molecule agonists of the RXR signaling pathway (AID 1159527). Note: nearly all actives have a fitted effect of over 35% in size. The method, boiled down:
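Read-out: beta-lactamase FRET ratio (405 nm excitation, 460 and 530 nm emission) after 2 hr substrate loading at room temperature. Cells were RXR-alpha-UAS-bla HEK 293T treated with compounds for 16 hr in 2% charcoal-stripped FBS medium.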

The nature of test [10]: qHTS assay to identify small molecule agonists of the RXR signaling pathway - cell viability counter screen (AID 1159529; active = well fitted curve in the direction sought with a large enough effect in the repeat runs; an effect the other way counts as inactive or inconclusive; note: nearly all actives have a fitted effect of over 50% in size; note: potency is the fitted concentration of half-maximal effect). The method, boiled down:
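HEK 293T RXRa-bla cells, 2% CS-FBS; 5 h settle; cpd 16 h 37 C, 5% CO2; CellTiter-Glo 30 min RT, luminescence. Tetraoctyl ammonium bromide as positive control.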

“And” between values parts separate entries of the source, which are not always exact repeats. Equal values may be shown once. Results filed as inconclusive are left out. More than one record can exist for a structure, and the calls need not agree. The source made the active and inactive calls. Unless noted, calls come from the whole dose curve.

Sequence of Retinoic acid receptor RXR-alpha (Homo sapiens) (P19793 whole entry, looked up): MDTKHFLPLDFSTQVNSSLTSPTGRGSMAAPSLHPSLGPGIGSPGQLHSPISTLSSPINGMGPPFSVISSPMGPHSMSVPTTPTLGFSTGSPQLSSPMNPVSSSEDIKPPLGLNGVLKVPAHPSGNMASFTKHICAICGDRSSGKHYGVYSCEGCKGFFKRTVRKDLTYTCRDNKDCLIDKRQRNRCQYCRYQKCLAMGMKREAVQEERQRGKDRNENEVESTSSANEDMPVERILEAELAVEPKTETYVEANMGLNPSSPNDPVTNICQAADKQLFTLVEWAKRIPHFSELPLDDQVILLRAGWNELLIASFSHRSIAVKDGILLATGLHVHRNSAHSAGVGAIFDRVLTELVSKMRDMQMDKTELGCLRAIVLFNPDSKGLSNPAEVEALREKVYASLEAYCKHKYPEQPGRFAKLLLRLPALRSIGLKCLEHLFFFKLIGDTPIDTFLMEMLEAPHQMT

`NCCNCCNCCN`: the Potency entry in test [1], in test [2], in test [3], in [4], in test [5] and in test [6] was “inactive” each time. For the same compound, the Potency result in test [7], in [9] and in test [10] was “inactive” in each case. Moreover, the compound was called inactive in test [8].

With `C=CC(=O)NCOCCCC`, the Potency result in test [1], in test [2], in [3], in test [4], in test [5] and in [6] was “inactive” in each case. The Potency result in [7] and in test [10] was “inactive” throughout. Besides, the compound was classed as inactive in [8].

Turning to `C=C1C[C@]23C[C@@]1(O)CC[C@H]2[C@@]12C=C[C@H](O)[C@@](C)(C(=O)O1)[C@H]2[C@@H]3C(=O)O`, the Potency entry in test [1], in test [2], in test [3], in [4], in [5] and in test [6] was “inactive” each time. Further, the Potency entry in [7] and in test [10] was “inactive” throughout. Moreover, the result in test [8] was inactive.

As for `OC1CCCCC1`, the Potency result in test [1], in test [2], in [3], in test [4], in [5] and in test [6] was “inactive” throughout. The Potency result in [7], in [9] and in test [10] was “inactive” each time. The compound was called inactive in [8].

With `O=C1C(N(CO)C(=O)NCO)N(CO)C(=O)N1CO` (centres undefined), the Potency entry in [1], in [2], in [3], in [4], in test [5] and in [6] was “inactive” each time. For the same compound, the Potency entry in test [7], in [9] and in test [10] was “inactive” throughout. In addition, the compound was classed as inactive in [8].

Take `CCCCCNCCCCC`: the Potency result in [1], in [2], in [3], in test [4], in test [5] and in [6] was “inactive” throughout. In addition, the Potency entry in [7], in test [9] and in test [10] was “inactive” in each case. Besides, in test [8], the result was inactive.

For `Clc1cccc(Cl)c1NC1=NCCN1`, the Potency entry in [1], in [2], in test [3], in test [4], in test [5] and in test [6] was “inactive” each time. The Potency result in test [7] and in test [10] was “inactive” in each case. For the same compound, in [8], the compound was classed as inactive.

For the compound `C[n+]1ccn(CCO)c1`, the Potency result in test [1], in [2], in [3], in test [4], in [5] and in test [6] was “inactive” in each case. The Potency entry in test [7], in test [9] and in test [10] was “inactive” in each case. In addition, in test [8], the compound was called inactive.

In the case of `CCc1cccc(O)c1`, the Potency entry in test [1], in test [2], in [3], in test [4], in test [5] and in test [6] was “inactive” throughout. Besides, the Potency entry in test [7] and in test [10] was “inactive” throughout. The compound was called inactive in test [8].

With `CCN(CC)CCNC(=O)c1ccc(N)cc1`, the Potency result in [2], in test [3], in [4], in test [5], in test [6] and in test [7] was “inactive” in each case. For the same compound, the Potency entry in [10] was “inactive”. Moreover, the compound was classed as inactive in [8].

As for `O=[N+]([O-])c1cc(C(F)(F)F)ccc1Cl`, the Potency result in test [1], in test [2], in [3], in test [4], in test [5] and in test [6] was “inactive” throughout. Also, the Potency result in test [7] and in [10] was “inactive” in each case. Also, in [8], the call was inactive.

Regarding `CO[Si](CCCNCCN)(OC)OC`, the Potency result in test [1], in test [2], in test [3], in [4], in test [5] and in [6] was “inactive” each time. The Potency result in test [7] and in test [10] was “inactive” each time. For the same compound, the result in test [8] was inactive.

As to `CCOC(=O)CC(=O)OCC`, the Potency result in test [1], in test [2], in test [3], in [5], in test [6] and in [7] was “inactive” each time. For the same compound, the Potency entry in [9] and in test [10] was “inactive” in each case. In addition, the compound was classed as inactive in [8].

With `C[Si](C)(C)N[Si](C)(C)C`, the Potency result in test [1], in test [3], in test [4], in test [5], in test [6] and in [7] was “inactive” in each case. Moreover, the Potency entry in test [9] and in [10] was “inactive” each time. For the same compound, the compound was called inactive in [8].

Take `O=C(c1ccccc1)c1ccc(O)c(O)c1O`: the Potency entry in test [1], in test [2], in test [4], in [5], in test [6] and in test [7] was “inactive” each time. Also, the Potency entry in [10] is “inactive”. Besides, in test [8], the outcome was inactive.

For the compound `CCCCCCCC(=O)O`, the Potency entry in test [1], in test [2], in [3], in test [5], in test [6] and in [7] was “inactive” throughout. Besides, the Potency result in test [10] is “inactive”. Also, the compound was called inactive in test [8].

In the case of `OCC(O)CS` (centres undefined), the Potency entry in test [1], in [2], in test [5], in [6], in [7] and in test [10] was “inactive” in each case. Besides, in test [8], the outcome was inactive.

Take `COC(=O)OC`: the Potency result in [1], in test [2], in [5], in test [6], in test [7] and in test [10] was “inactive” throughout. Further, the result in test [8] was inactive.

With `CC[N+](CC)(CC(=O)Nc1c(C)cccc1C)Cc1ccccc1`, the Potency entry in test [1], in [2], in [4], in test [5], in test [6] and in [7] was “inactive” each time. Besides, the Potency entry in [9] and in [10] was “inactive” each time. For the same compound, the call in test [8] was inactive.

`CCCCC(=O)O`: the Potency entry in test [1], in [2], in [5], in [6], in test [7] and in [9] was “inactive” throughout. Also, the Potency entry in [10] is “inactive”. For the same compound, the compound was called inactive in [8].

On to `Cc1ccncc1`, for which the Potency entry in test [1], in test [2], in [5], in test [6], in [7] and in test [9] was “inactive” each time. Besides, the Potency entry in test [10] was “inactive”. Also, the outcome in [8] was inactive.

For the compound `NC(N)=S`, the Potency result in [1], in test [2], in [4], in test [5], in test [6] and in [7] was “inactive” throughout. In addition, the Potency result in [9] and in test [10] was “inactive” in each case. In test [8], the call was inactive.

Consider `OC[C@H]1O[C@@H](Oc2ccc(O)cc2)[C@H](O)[C@@H](O)[C@@H]1O`, for which the Potency result in [1], in test [2], in [5], in [6], in test [7] and in test [9] was “inactive” in each case. The Potency entry in [10] is “inactive”. Further, the compound was called inactive in [8].

For `OCC(CO)(CO)CO`, the Potency entry in test [1], in test [2], in test [3], in test [5], in test [6] and in test [7] was “inactive” in each case. Moreover, the Potency entry in test [10] was “inactive”. Besides, in test [8], the call was inactive.

`CCCCCCCCCCCCCC(=O)O`: the Potency entry in test [1], in test [2], in test [4], in test [5], in [6] and in test [7] was “inactive” throughout. The Potency entry in test [9] and in test [10] was “inactive” each time. The compound was classed as inactive in [8].

In the case of `C=CC(C)(C)C`, the Potency result in test [1], in test [2], in [4], in [5], in test [6] and in test [7] was “inactive” throughout. Further, the Potency result in [10] is “inactive”. For the same compound, the compound was called inactive in test [8].

For the compound `CC(CN1c2ccccc2Sc2ccccc21)N(C)C` (centres undefined), the Potency in test [1] was 21.9 µM (active); in [6], 24.6 µM (active) and 54.5 µM (active); in test [10] it was 55.5 µM (active) and inactive. Further, the Potency result in test [2], in [3], in [5], in test [7] and in test [9] was “inactive” in each case.

Turning to `COC(=O)CCCCC(=O)OC`, the Potency result in test [1], in test [2], in test [4], in test [5], in test [6] and in test [7] was “inactive” throughout. The Potency entry in [9] and in test [10] was “inactive” throughout. Besides, the compound was classed as inactive in test [8].

The values are drawn from PubChem BioAssay (Tox21).
